Results from the supplement of paper PMC13380429.

System: Vero E6 infected with SARS-CoV-2
Test: inhibition of SARS-CoV-2 cytopathic effect; higher = more antiviral protection, active = above 15
Details: 48 h

Measured: inhibition of SARS-CoV-2 cytopathic effect

Cc1ccc(F)cc1C(=O)Nc1ccc(C(=O)N2Cc3cccn3Cc3ccccc32)c(Cl)c1 [lixivaptan]
inactive: 1 nM -2.22% | 8.33 nM 2.67% | 100 nM 2% | 833.33 nM 1.18% | 10000 nM -0.31%

O=C1c2c(O)cccc2C([C@@H]2O[C@H](CO)[C@@H](O)[C@H](O)[C@H]2O)c2cc(CO)cc(O)c21 (stereo not given in full) [aloin]
inactive: 1 nM -0.62% | 8.33 nM 0.1% | 100 nM -0.43% | 833.33 nM 1.27% | 10000 nM 1.29%

COc1cc(NS(=O)(=O)c2ccc(N)cc2)ncn1 [sulfamonomethoxine]
inactive: 1 nM 0.65% | 8.33 nM 1.44% | 100 nM -1.17% | 833.33 nM 1.1% | 10000 nM 1.17%

CC(=O)O[C@]1(C(C)=O)CC[C@H]2[C@@H]3C=C(C)C4=CC(=O)CC[C@]4(C)[C@H]3CC[C@@]21C [megestrol-acetate]
inactive: 1 nM -0.56% | 8.33 nM -0.6% | 100 nM -1.59% | 833.33 nM -0.54% | 10000 nM 0.33%

CC1=CC[C@@H](C(C)(C)O)C[C@@H]1O [sobrepin]
inactive: 1 nM -10% | 8.33 nM -11.1% | 100 nM -11.4% | 833.33 nM -13.5% | 10000 nM -10.4%

CCc1cc(Cl)c(OC)c(C(=O)NC[C@@H]2CCCN2CC)c1O [eticlopride]
inactive: 1 nM -0.43% | 8.33 nM -0.67% | 100 nM 1.17% | 833.33 nM 0.92% | 10000 nM 3.78%

NS(=O)(=O)c1cc2c(cc1Cl)N=C(CSCc1ccccc1)NS2(=O)=O [benzthiazide]
inactive: 1 nM 3.18% | 8.33 nM 0.15% | 100 nM 0.52% | 833.33 nM 2.56% | 10000 nM -0.2%
